Results with a measured potency or affinity are listed apart.
How the values were obtained:
Klebsiella pneumoniae = settings: Concentration 20 uM; ASSAY_TEST Inhibition of Bacterial Growth; detection method Absorption (OD600); MEDIA CAMHB; plate type 384well; NBS; CORNING #3640; time 18 hr
Candida albicans = settings: 20 µM
Cryptococcus neoformans = settings: Concentration 20 uM; ASSAY_TEST Inhibition of Fungal Growth; detection method Resazurin; Absorption (OD600-OD570); plate type 384well; NBS; CORNING #3640

c1ccc(-c2[nH]c3ccccc3c2C(c2ccccn2)N2CCCC2)cc1 (centres undefined)
Inhibition (Klebsiella pneumoniae): 11.72% | Inhibition (Candida albicans): 1.35% | Inhibition (Cryptococcus neoformans): -10.11%

CCC(Sc1nc2ccccc2o1)C(=O)Nc1nnc(C)s1 (centres undefined)
Inhibition (Klebsiella pneumoniae): -2.47% | Inhibition (Candida albicans): 4.83% | Inhibition (Cryptococcus neoformans): -9.17%

COc1ccc(N(CCc2cccc(C)n2)C(C)=O)cc1
Inhibition (Klebsiella pneumoniae): 13.85% | Inhibition (Candida albicans): 2.97% | Inhibition (Cryptococcus neoformans): -4.26%

CCOc1ccc2cc(-c3nn(C(C)(C)C)c(N)c3C(N)=O)cnc2c1.Cl
Inhibition (Klebsiella pneumoniae): 13.27% | Inhibition (Candida albicans): 2.56% | Inhibition (Cryptococcus neoformans): -7.03%

Cc1cc(C)n2nc(C(=O)Nc3cc(C(F)(F)F)ccc3N3CCOCC3)nc2n1
Inhibition (Klebsiella pneumoniae): 15.61% | Inhibition (Candida albicans): 5.28% | Inhibition (Cryptococcus neoformans): -4.53%

CCc1cc(=O)n(C)c(SC(C)C(=O)Nc2ccc(F)cc2)n1 (centres undefined)
Inhibition (Klebsiella pneumoniae): 3.6% | Inhibition (Candida albicans): 0.76% | Inhibition (Cryptococcus neoformans): -9.3%

COc1ccc(S(=O)(=O)Nc2ccc(CN3CCN(C(=O)c4cccc(C#N)c4)CC3)cc2)cc1
Inhibition (Klebsiella pneumoniae): 6.9% | Inhibition (Candida albicans): 1.12% | Inhibition (Cryptococcus neoformans): -8.14%

CCCn1c(CNc2ccccc2O)nc2ccccc21
Inhibition (Klebsiella pneumoniae): 12.8% | Inhibition (Candida albicans): -0.42% | Inhibition (Cryptococcus neoformans): -15.95%

COc1nc2ccc(Br)cc2cc1[C@@H](c1ccccc1)[C@@](O)(CCN(C)C)c1cccc2ccccc12.O=C(O)C(F)(F)F
Inhibition (Klebsiella pneumoniae): 17.53% | Inhibition (Candida albicans): 4.38% | Inhibition (Cryptococcus neoformans): 56.58%

CC(=O)Nc1ccc(NC(=O)c2cc(-c3cc(Cl)ccc3O)n[nH]2)cc1
Inhibition (Klebsiella pneumoniae): -16.31% | Inhibition (Candida albicans): 54.8% | Inhibition (Cryptococcus neoformans): 0.66%

O=C(NCCc1ccn(-c2ccccc2)n1)C1CCCCC1
Inhibition (Klebsiella pneumoniae): 6.33% | Inhibition (Candida albicans): 3.92% | Inhibition (Cryptococcus neoformans): -9.22%

COC(=O)c1cccc2oc(-c3cccc(OC)c3NC(=O)c3cc(-c4ccccc4)on3)nc12
Inhibition (Klebsiella pneumoniae): 13.16% | Inhibition (Candida albicans): 8.19% | Inhibition (Cryptococcus neoformans): -3.51%

Cc1ccc(S(=O)(=O)n2cc(-c3ccnc(N)c3)c3cc(Br)cnc32)cc1
Inhibition (Klebsiella pneumoniae): 7.11% | Inhibition (Candida albicans): 37.1% | Inhibition (Cryptococcus neoformans): -2.21%

CCCCN(CCCC)c1c(C#N)cc(S(=O)(=O)Nc2ccccc2)cc1C#N
Inhibition (Klebsiella pneumoniae): 5.16% | Inhibition (Candida albicans): 3.66% | Inhibition (Cryptococcus neoformans): -9.03%

CC(C)(C)CN1C(=O)C(c2ccccc2)(c2ccccc2)N=C1N
Inhibition (Klebsiella pneumoniae): 14.16% | Inhibition (Candida albicans): 3.38% | Inhibition (Cryptococcus neoformans): 1.98%

CC(=O)O.CC(=O)O.Nc1ncnc2c1ncn2[C@@H]1O[C@H](COS(=O)(=O)NC(=O)c2ccccc2O)[C@@H](O)[C@H]1O
Inhibition (Klebsiella pneumoniae): 14.67% | Inhibition (Candida albicans): 1.66% | Inhibition (Cryptococcus neoformans): -8.69%

CCCn1nnc(NC(=O)COc2ccc(C3CCCCC3)cc2)n1
Inhibition (Klebsiella pneumoniae): 4.73% | Inhibition (Candida albicans): 21.8% | Inhibition (Cryptococcus neoformans): -8.36%

CC(C)(C)OC(=O)N1CCN(c2cc(-c3ccc(Oc4ccccc4)cc3)n[nH]2)CC1
Inhibition (Klebsiella pneumoniae): 20.96% | Inhibition (Candida albicans): 5.58% | Inhibition (Cryptococcus neoformans): -7.43%

CCN(CC)CCCCCCNc1cc(OC)cc2c(C)ccnc12.Cc1ccc(S(=O)(=O)O)cc1
Inhibition (Klebsiella pneumoniae): 14.1% | Inhibition (Candida albicans): 2.19% | Inhibition (Cryptococcus neoformans): 2.4%

O=S(=O)(c1ccc(Cl)cc1)N1CCN(C(=S)NCc2ccco2)CC1
Inhibition (Klebsiella pneumoniae): 5.39% | Inhibition (Candida albicans): 4.22% | Inhibition (Cryptococcus neoformans): -0.21%

O=C(c1cc2ccccc2o1)N1CCN(Cc2ccc3c(c2)OCO3)CC1
Inhibition (Klebsiella pneumoniae): 9.23% | Inhibition (Candida albicans): -0.54% | Inhibition (Cryptococcus neoformans): -15.32%

CNC(=O)C1Cc2ccccc2N1C(=O)Cc1ccc(F)cc1 (centres undefined)
Inhibition (Klebsiella pneumoniae): 8.26% | Inhibition (Candida albicans): 3.31% | Inhibition (Cryptococcus neoformans): -12.98%

COc1cccc(CC(=O)N2CCC(n3c(C)nc4ccc(F)cc43)CC2)c1
Inhibition (Klebsiella pneumoniae): 12.2% | Inhibition (Candida albicans): 3.01% | Inhibition (Cryptococcus neoformans): -4.62%

COc1ccc(-c2nc(-c3cccc(NC(=O)Cc4ccc(F)cc4)c3)no2)cc1OC
Inhibition (Klebsiella pneumoniae): 13.72% | Inhibition (Candida albicans): 23% | Inhibition (Cryptococcus neoformans): -5.03%

COc1cc(C2=NCCN2)ccc1-c1cn(-c2cccc(C3=NCCN3)c2)nn1
Inhibition (Klebsiella pneumoniae): 15.15% | Inhibition (Candida albicans): 2.69% | Inhibition (Cryptococcus neoformans): 3.58%

CNc1nnc(Sc2cnn(-c3ccccc3)c(=O)c2Cl)s1
Inhibition (Klebsiella pneumoniae): 0.48% | Inhibition (Candida albicans): 4.99% | Inhibition (Cryptococcus neoformans): -9.44%

Cc1cc(OCC(=O)NCc2ccccc2)c2cc(Br)ccc2n1
Inhibition (Klebsiella pneumoniae): 6.14% | Inhibition (Candida albicans): 0.18% | Inhibition (Cryptococcus neoformans): -5.48%

COc1ccc(CCN2CCC(NCc3cccc(N(C)C)c3)CC2)cc1
Inhibition (Klebsiella pneumoniae): 7.89% | Inhibition (Candida albicans): 3.48% | Inhibition (Cryptococcus neoformans): -2.71%

CCN(CC)S(=O)(=O)c1ccc(Cl)c(C(=O)Nc2ccc3nc(C)sc3c2)c1
Inhibition (Klebsiella pneumoniae): 4.43% | Inhibition (Candida albicans): 3.67% | Inhibition (Cryptococcus neoformans): -11.27%

CC(C)(C)n1nc(Cc2ccc(F)c(Cl)c2)c2c(N)ncnc21
Inhibition (Klebsiella pneumoniae): 9.52% | Inhibition (Candida albicans): 4.75% | Inhibition (Cryptococcus neoformans): -6.05%

COc1cc(CN2CCC3(C=Cc4ccccc43)CC2)cc2c1OCO2
Inhibition (Klebsiella pneumoniae): -1.15% | Inhibition (Candida albicans): -0.19% | Inhibition (Cryptococcus neoformans): -8.59%

Clc1ccc(CN2CCN(C3=NCCN3)CC2)cc1Cl
Inhibition (Klebsiella pneumoniae): 16.63% | Inhibition (Candida albicans): 2.1% | Inhibition (Cryptococcus neoformans): -10.37%

CCCCS(=O)(=O)Nc1ccc2cnn(C)c2c1
Inhibition (Klebsiella pneumoniae): 10.18% | Inhibition (Candida albicans): 2.57% | Inhibition (Cryptococcus neoformans): -4.93%

CCS(=O)(=O)N(Cc1ccco1)Cc1cc2ccc(C)cc2nc1O
Inhibition (Klebsiella pneumoniae): 2.3% | Inhibition (Candida albicans): 3.52% | Inhibition (Cryptococcus neoformans): -6.36%

CN1CCN(S(=O)(=O)c2ccc(-c3ccc4c(Nc5ncc(Cl)cn5)ccnc4c3)cc2)CC1
Inhibition (Klebsiella pneumoniae): 7.93% | Inhibition (Candida albicans): 4.17% | Inhibition (Cryptococcus neoformans): -3.42%

CC(C)(C)c1cc(C(=O)Nc2cccnc2)cc(C(=O)Nc2cccnc2)c1
Inhibition (Klebsiella pneumoniae): 16.7% | Inhibition (Candida albicans): 3.35% | Inhibition (Cryptococcus neoformans): -7.29%

CCn1cnc2c(Nc3cc(F)cc(F)c3)nc(C#N)nc21
Inhibition (Klebsiella pneumoniae): 8.51% | Inhibition (Candida albicans): 3.4% | Inhibition (Cryptococcus neoformans): -1.23%

O=C(CCC1CCCCC1)Nc1cccc(-c2nnc(-c3ccco3)o2)c1
Inhibition (Klebsiella pneumoniae): 9.71% | Inhibition (Candida albicans): 5.6% | Inhibition (Cryptococcus neoformans): -12.99%

Clc1ccc(CCNc2cc(-c3ccccc3)nc3ncnn23)cc1
Inhibition (Klebsiella pneumoniae): 8.91% | Inhibition (Candida albicans): 16.3% | Inhibition (Cryptococcus neoformans): -16.06%

CCN(CC)CCCN1CCN(C(=O)c2cccc(-c3noc(C(F)(F)F)n3)c2)CC1
Inhibition (Klebsiella pneumoniae): 3.68% | Inhibition (Candida albicans): 1.48% | Inhibition (Cryptococcus neoformans): -3.47%

O=C(Nc1cnc2ccccc2c1)c1cccc(-n2cnnn2)c1
Inhibition (Klebsiella pneumoniae): 8.59% | Inhibition (Candida albicans): 4.47% | Inhibition (Cryptococcus neoformans): -9.7%

Cc1ccc(-c2cc(C(=O)Nc3cccnc3)c3cc(Br)ccc3n2)cc1
Inhibition (Klebsiella pneumoniae): 15.62% | Inhibition (Candida albicans): 4.34% | Inhibition (Cryptococcus neoformans): -8.45%

O=C(c1ccc(NCCO)cc1)C1C[C@H]1c1ccc(Cl)cc1 (some centres undefined)
Inhibition (Klebsiella pneumoniae): 5.98% | Inhibition (Candida albicans): 6.88% | Inhibition (Cryptococcus neoformans): 2.16%

CS(=O)(=O)c1cccc(-c2cnc3[nH]cc(-c4ccc(CCC(=O)O)cc4)c3c2)c1
Inhibition (Klebsiella pneumoniae): 6.09% | Inhibition (Candida albicans): 11.3% | Inhibition (Cryptococcus neoformans): -4.04%

Nc1nc(N)c2c3c(sc2n1)CN(Cc1ccccc1)CC3
Inhibition (Klebsiella pneumoniae): 10.27% | Inhibition (Candida albicans): 2.79% | Inhibition (Cryptococcus neoformans): -1.76%

CC(C)NCC(=O)Nc1cccc(C(=O)Nc2cccc(C(F)(F)F)c2)c1
Inhibition (Klebsiella pneumoniae): 10.29% | Inhibition (Candida albicans): 3.29% | Inhibition (Cryptococcus neoformans): -11.79%

O=C(c1ccc(F)cc1)N(CCNc1ccccc1)c1ccccc1
Inhibition (Klebsiella pneumoniae): 12.15% | Inhibition (Candida albicans): 5.49% | Inhibition (Cryptococcus neoformans): -9.35%

CS(=O)(=O)Cc1nc2ccccc2oc1=O
Inhibition (Klebsiella pneumoniae): 16.91% | Inhibition (Candida albicans): 1.55% | Inhibition (Cryptococcus neoformans): -16.09%

Cc1cccc(NC(=O)c2cc(S(=O)(=O)N(C)c3ccc(F)cc3)ccc2Cl)n1
Inhibition (Klebsiella pneumoniae): 14.02% | Inhibition (Candida albicans): 9.46% | Inhibition (Cryptococcus neoformans): -4.89%

N#Cc1ccc(-c2ccc(OCC(N)=O)cc2)cc1
Inhibition (Klebsiella pneumoniae): 5.71% | Inhibition (Candida albicans): 3.25% | Inhibition (Cryptococcus neoformans): -13.05%

OCc1ccc(-c2cncc(Nc3cccc(Cl)c3)c2)cc1
Inhibition (Klebsiella pneumoniae): 12.75% | Inhibition (Candida albicans): 4.13% | Inhibition (Cryptococcus neoformans): -14.16%

CCCCc1ccc(C(=O)Nc2nccc3ccccc23)nc1
Inhibition (Klebsiella pneumoniae): 7.3% | Inhibition (Candida albicans): 6.07% | Inhibition (Cryptococcus neoformans): -8.5%

C[C@]1(O)C[C@@H](c2nc(-c3ccc4ccc(-c5ccccc5)nc4c3)c3c(N)nccn32)C1 [LINSITINIB]
Inhibition (Klebsiella pneumoniae): 12.51% | Inhibition (Candida albicans): 8.51% | Inhibition (Cryptococcus neoformans): -8.41%

Reference: ChEMBL document CHEMBL4513149, “CO-ADD screening of MMV (CH) - MMV compounds” (2021)
